Data on 12 molecules can be found in PubChem BioAssay (Tox21).

A short description of assay [1]: qHTS assay to test for compound auto fluorescence at 535 nm (green) in HepG2 cells (AID 720675).
Assay [2] can be described thus: qHTS assay to test for compound auto fluorescence at 590 nm (red) in HEK293 cells (AID 720679). The method in brief:
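Each well held 2,000 HEK293 cells in medium containing 10% dialyzed FBS. Following 4-5 hr attachment at 37C, 23 nL test compound or DMSO was added; plates sat overnight, and red fluorescence (540/590nm) was recorded.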
Background: qHTS replaces the single test concentration by a dilution series.

Assay [3] can be described thus: qHTS assay to test for compound auto fluorescence at 535 nm (green) in HepG2 cell free culture (AID 720686).
Assay [4] deals with Glucocorticoid receptor (Homo sapiens) (UniProt P04150). As to the kind of experiment: qHTS assay to identify small molecule agonists of the glucocorticoid receptor (GR) signaling pathway (AID 720691; active = well fitted activation curve with a large enough effect in the signal ratio in the repeat runs, not every such curve was filed as active; inconclusive = weak or mixed curves, or effect the other way; inactive = no such curve, though single readings can be large or run the other way; the % refers to the signal ratio). In a few lines: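 Fluorescence intensity from LiveBLAzer B/G FRET substrate (2 h, room temperature) reports beta-lactamase expression driven by the glucocorticoid response element in GR-bla HeLa cells after 18 h compound exposure at 37 C.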

Assay [5] in a line: qHTS assay for identifying genotoxic compounds that show differential cytotoxicity against isogenic chicken DT40 cell lines with known DNA damage response pathways - wild type cell line (AID 743012). Note: nearly all actives have a fitted effect of over 60% in size. Note: potency is the fitted concentration of half-maximal effect. In a few lines:
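Wild type DT40, 300 cells/well, ~0.5 h settle at 37 C/5% CO2; compounds in DMSO added by pintool; 40 h at 37 C/5% CO2; CellTiter-Glo, 30 min RT; luminescence.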

Assay [6] is described as follows: qHTS assay for identifying genotoxic compounds that show differential cytotoxicity against isogenic chicken DT40 cell lines with known DNA damage response pathways - Rev3 mutant cell line (AID 743014). Note: nearly all actives have a fitted effect of over 55% in size. Note: potency is the fitted concentration of half-maximal effect.
A short description of assay [7]: qHTS assay for identifying genotoxic compounds that show differential cytotoxicity against isogenic chicken DT40 cell lines with known DNA damage response pathways - Rad54/Ku70 mutant cell line (AID 743015). Note: nearly all actives have a fitted effect of over 60% in size. Note: potency is the fitted concentration of half-maximal effect.
A short description of assay [8]: qHTS assay to identify small molecule antagonists of the androgen receptor (AR) signaling pathway - cell viability counter screen (AID 743033; note: nearly all actives have a fitted effect of over 45% in size).
Assay [9] in a line: qHTS assay to identify small molecule antagonists of the androgen receptor (AR) signaling pathway using the MDA cell line - cell viability counter screen (AID 743041; note: nearly all actives have a fitted effect of over 45% in size). The method in brief:
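MDA-kb2 AR-luc cells (MMTV-luciferase, AR/GR responsive) treated with compounds plus R1881 agonist for 16 h at 37C. CellTiter-Fluor added at 15.5 h; fluorescence read after 30 min in the same wells.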

Assay [10] can be described thus: qHTS assay to identify small molecule antagonists of the thyroid receptor (TR) signaling pathway (AID 743065). Note: nearly all actives have a fitted effect of over 55% in size. Note: potency is the fitted concentration of half-maximal effect. In a few lines: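 GH3.TRE-Luc rat pituitary cells (two TREs driving luciferase) were dosed with compound, then stimulated with 1 nM T3 (final) for 23.5 h at 37 C. ONE-Glo luminescence was the read-out, with CellTiter-Fluor fluorescence as the cytotoxicity counter-screen.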

Assay [11] has as its system thyroid hormone receptor (rat, GH3 cells). As to the kind of experiment: qHTS assay to identify small molecule agonists of the thyroid receptor (TR) signaling pathway (AID 743066; calls by dose curve).
Assay [12] in a line: qHTS assay to identify small molecule antagonists of the estrogen receptor alpha (ER-alpha) signaling pathway - cell viability counter screen (AID 743074; calls by dose curve;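 note: HEK293 cells carrying ER-alpha-UAS-bla reporter stimulated with 17beta-estradiol; nearly all actives have a fitted effect of over 45% in size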).
The nature of assay [13]: qHTS assay to identify small molecule antagonists of the estrogen receptor alpha (ER-alpha) signaling pathway using the BG1 cell line - cell viability counter screen (AID 743081).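 Note: compound given together with 17beta-estradiol as the ER stimulus; series mostly up to about 70 µM; nearly all actives have a fitted effect of over 45% in size.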
Assay [14] is described as follows: qHTS assay to identify small molecule that activate the aryl hydrocarbon receptor (AhR) signaling pathway - cell viability counter screen (AID 743086). The method in brief:
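HepG2-AhR-luc (HG2L7.5c1) cells, 4000/well, treated 24 h at 37 C with compound; viability measured as CellTiter-Fluor fluorescence after 30 min in the same wells as the luciferase read.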

For assay [15], the target named is Peroxisome proliferator-activated receptor gamma (Homo sapiens) (UniProt P37231). The assay is described as follows: qHTS assay to identify small molecule agonists of the peroxisome proliferator-activated receptor gamma (PPARg) signaling pathway (AID 743094; active = well fitted activation curve with a large enough effect in the signal ratio in the repeat runs, not every such curve was filed as active; inconclusive = weak or mixed curves, or effect the other way; inactive = no such curve, though single readings can be large or run the other way; the % refers to the signal ratio). The method in brief: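 Beta-lactamase FRET fluorescence was the read-out after a 1 h room-temperature substrate step, following 17 h compound treatment at 37C of HEK293H cells expressing a UAS-driven bla reporter responsive to PPARg.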

Assay [16] in a line: qHTS assay for small molecule agonists of the p53 signaling pathway - cell viability (AID 651633; calls by dose curve;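 note: p53RE-bla HCT reporter cells with a stable beta-lactamase p53 reporter; series mostly up to about 83 µM; nearly all actives have a fitted effect of over 30% in size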). In a few lines: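 p53RE-bla cells were treated with compound for 16 hours at 37 C. Cytotoxicity was then measured as CellTiter-Glo luminescence after 30 min at room temperature.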
Assay [17] addresses Estrogen receptor (Homo sapiens) (UniProt P03372). As to the kind of experiment: qHTS assay to identify small molecule agonists of the estrogen receptor alpha (ER-alpha) signaling pathway (AID 743075; calls by dose curve;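 note: HEK293 GripTite cells with ER-alpha and UAS-driven beta-lactamase reporter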; note: potency is the fitted concentration of half-maximal effect).
Assay [18] shares this target. As to the kind of experiment: qHTS assay to identify small molecule agonists of the estrogen receptor alpha (ER-alpha) signaling pathway using the BG1 cell line (AID 743079). Note: nearly all actives have a fitted effect of over 20% in size. Note: potency is the fitted concentration of half-maximal effect.
Assay [19] in a line: qHTS assay to identify small molecule antagonists of the estrogen receptor alpha (ER-alpha) signaling pathway using the BG1 cell line (AID 743080; calls by dose curve; note: nearly all actives have a fitted effect of over 25% in size; note: potency is the fitted concentration of half-maximal effect). In a few lines: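 Antagonist mode: compounds in DMSO were pinned onto BG1-Luc-4E2 cells alongside 17beta-estradiol agonist, incubated 21.5 h, and ERE-driven luciferase measured with ONE-Glo. Cytotoxicity was multiplexed using CellTiter-Fluor fluorescence.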

The target in assay [20] is Nuclear receptor subfamily 1 group I member 2 (Homo sapiens) (UniProt O75469). The assay is described as follows: CYP3A4 induction through human pregnane X receptor (PXR) by small molecules, qHTS assay (AID 1346984). Note: nearly all actives have a fitted effect of over 40% in size. The method in brief: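 Luminescence readout: luciferase signal after One-Glo (30 min, room temperature), following 3 h at 37C with 3uM final Luciferin-IPA P450 substrate. Cells were DPX-2 (HepG2, PXR/CYP3A4-luc co-transfected) dosed for 24 h.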

Where “and” joins values, the source holds several entries; their conditions need not be identical. Equal entries are not always repeated. The source holds several records for some structures; these can differ, active in one and inactive in another. Calls of active or inactive are those of the source. Unless noted, calls come from the whole dose curve; as a rule, active = well fitted curve in the direction sought with a large enough effect in the repeat runs; inconclusive = weak or mixed curves; inactive = no such curve, though single readings can be large; an effect the other way counts as inactive or inconclusive.

Glucocorticoid receptor (Homo sapiens), sequence (P04150 whole entry, looked up): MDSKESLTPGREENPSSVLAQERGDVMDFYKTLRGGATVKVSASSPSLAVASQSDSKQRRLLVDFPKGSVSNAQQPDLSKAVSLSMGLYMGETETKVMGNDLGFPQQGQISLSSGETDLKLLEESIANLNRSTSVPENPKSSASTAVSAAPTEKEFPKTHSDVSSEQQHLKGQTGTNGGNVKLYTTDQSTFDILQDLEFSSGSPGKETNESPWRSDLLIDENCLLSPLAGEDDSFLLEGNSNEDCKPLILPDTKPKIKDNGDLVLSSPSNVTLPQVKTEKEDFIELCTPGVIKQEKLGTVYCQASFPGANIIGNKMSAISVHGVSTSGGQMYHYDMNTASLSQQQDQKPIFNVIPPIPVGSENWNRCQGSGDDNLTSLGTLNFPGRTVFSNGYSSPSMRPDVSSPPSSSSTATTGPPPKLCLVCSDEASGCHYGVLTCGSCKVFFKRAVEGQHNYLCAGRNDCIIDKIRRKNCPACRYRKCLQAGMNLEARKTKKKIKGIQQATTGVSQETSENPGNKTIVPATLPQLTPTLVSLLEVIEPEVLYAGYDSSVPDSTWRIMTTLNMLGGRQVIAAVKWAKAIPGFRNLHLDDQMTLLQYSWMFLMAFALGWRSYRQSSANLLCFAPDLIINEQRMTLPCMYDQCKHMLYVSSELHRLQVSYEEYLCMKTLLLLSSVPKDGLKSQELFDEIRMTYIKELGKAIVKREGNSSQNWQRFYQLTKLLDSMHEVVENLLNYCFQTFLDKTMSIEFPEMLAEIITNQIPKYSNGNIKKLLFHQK
Estrogen receptor (Homo sapiens), sequence (P03372 whole entry, looked up): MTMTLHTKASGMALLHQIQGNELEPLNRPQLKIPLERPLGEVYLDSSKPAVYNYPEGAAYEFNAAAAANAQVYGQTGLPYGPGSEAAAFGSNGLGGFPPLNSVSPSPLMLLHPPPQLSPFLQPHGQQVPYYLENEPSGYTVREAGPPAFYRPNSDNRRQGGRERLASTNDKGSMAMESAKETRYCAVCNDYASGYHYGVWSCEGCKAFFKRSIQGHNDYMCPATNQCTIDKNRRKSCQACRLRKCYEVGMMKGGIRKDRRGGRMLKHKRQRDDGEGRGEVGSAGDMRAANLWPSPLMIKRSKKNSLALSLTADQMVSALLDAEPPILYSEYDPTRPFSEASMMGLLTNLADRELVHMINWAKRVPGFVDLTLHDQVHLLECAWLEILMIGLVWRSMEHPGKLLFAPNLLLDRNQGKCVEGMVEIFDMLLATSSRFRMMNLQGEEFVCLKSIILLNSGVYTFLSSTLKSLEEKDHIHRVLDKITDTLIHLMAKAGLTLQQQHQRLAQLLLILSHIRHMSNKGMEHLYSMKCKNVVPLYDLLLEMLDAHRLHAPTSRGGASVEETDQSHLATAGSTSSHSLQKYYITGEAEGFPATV
Peroxisome proliferator-activated receptor gamma (Homo sapiens), sequence (P37231 whole entry, looked up): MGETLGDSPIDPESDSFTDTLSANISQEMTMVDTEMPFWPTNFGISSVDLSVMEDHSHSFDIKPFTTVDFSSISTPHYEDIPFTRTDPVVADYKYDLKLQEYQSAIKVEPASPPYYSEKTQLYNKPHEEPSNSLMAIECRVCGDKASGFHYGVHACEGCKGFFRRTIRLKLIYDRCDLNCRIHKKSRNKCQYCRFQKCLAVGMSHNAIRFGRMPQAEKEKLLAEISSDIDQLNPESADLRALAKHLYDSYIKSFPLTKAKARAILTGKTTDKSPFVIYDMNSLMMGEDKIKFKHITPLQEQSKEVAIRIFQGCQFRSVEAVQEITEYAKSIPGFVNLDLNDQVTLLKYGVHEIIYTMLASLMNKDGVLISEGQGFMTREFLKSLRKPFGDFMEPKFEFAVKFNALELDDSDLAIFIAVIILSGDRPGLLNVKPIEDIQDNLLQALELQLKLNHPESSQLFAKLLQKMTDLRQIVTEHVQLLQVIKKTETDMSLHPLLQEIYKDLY

Take `O=C(O)CCCO`: the Potency result in assay [1], in assay [3], in assay [4], in assay [5], in assay [6] and in [7] was “inactive” throughout. Besides, the Potency entry in assay [8], in assay [9], in assay [10], in assay [11], in [12] and in assay [13] was “inactive” each time. For the same molecule, the Potency entry in assay [14] and in assay [15] was “inactive” throughout. For the same molecule, the call in [2] was inactive.
As for `CN[C@@]1(c2ccccc2Cl)CCCCC1=O`, the Potency result in assay [16], in assay [4], in [5], in [6], in assay [7] and in [8] was “inactive” in each case. In addition, the Potency result in [9], in assay [10], in [11], in [12], in assay [17] and in assay [18] was “inactive” in each case. Besides, the Potency entry in [19], in assay [13] and in assay [15] was “inactive” throughout. In assay [2], the molecule was called inactive.
As to `C[C@]12CC[C@@H]3c4ccc(OC(=O)N(CCCl)CCCl)cc4CC[C@H]3[C@@H]1CC[C@@H]2OP(=O)(O)O`, the Potency entry in assay [16], in [3], in assay [4], in [5], in assay [6] and in [7] was “inactive” in each case. In addition, the Potency entry in assay [8], in [12], in assay [19], in [13] and in assay [15] was “inactive” in each case. Further, the call in assay [2] was inactive. Besides, the Potency in [17] is 21.3 nM [inconclusive] (active) and 16.9 nM [inconclusive] (active); in [18], 4.7 nM (active) and 16.8 nM (active).
Take `CN1C(=O)CC(=O)N(c2ccccc2)c2cc(Cl)ccc21`: the Potency entry in [16], in assay [1], in [3], in assay [4], in [5] and in [6] was “inactive” in each case. In addition, the Potency result in [7], in [8], in assay [9], in [10], in assay [11] and in assay [12] was “inactive” in each case. For the same molecule, the Potency entry in assay [17], in assay [18], in assay [19], in [13], in assay [14] and in assay [15] was “inactive” each time. In addition, the Potency entry in assay [20] was “inactive”. The molecule was called inactive in assay [2].
On to `COc1ccc(OC)c(C[C@H](C)N)c1`, for which the Potency result in [1], in assay [3], in assay [5], in assay [6], in [7] and in assay [8] was “inactive” in each case. Moreover, the Potency entry in assay [17], in assay [18], in [19], in assay [13], in assay [14] and in [15] was “inactive” each time. For the same molecule, the outcome in assay [2] was inactive.
`Cc1nnc2n1-c1sc(Br)cc1C(c1ccccc1Cl)=NC2`: the Potency result in assay [16], in assay [1], in [3], in assay [4], in assay [6] and in assay [8] was “inactive” each time. For the same molecule, the Potency entry in [9], in assay [11], in assay [12], in [17], in assay [14] and in assay [15] was “inactive” in each case. Moreover, in assay [2], the result was inactive. Moreover, the Potency in assay [7] is 26.6 µM (active); in [10] it was 26.6 µM (active); in [19], 11.9 µM (active).
Turning to `C[C@@H](N)C(=O)c1ccccc1`, the Potency entry in [16], in assay [1], in assay [3], in assay [4], in assay [5] and in assay [6] was “inactive” in each case. Further, the Potency entry in assay [7], in assay [8], in [9], in assay [10], in [11] and in [17] was “inactive” in each case. Further, the Potency entry in assay [18], in assay [19], in [13] and in [15] was “inactive” throughout. Besides, in [2], the call was inactive.
For `CC(C)(O)[C@@H]1[C@H]2OC(=O)[C@@H]1[C@]1(O)C[C@H]3O[C@]34C(=O)O[C@H]2[C@]14C`, the Potency entry in [16], in assay [1], in assay [3], in [4], in assay [6] and in assay [7] was “inactive” in each case. Further, the Potency entry in assay [8], in assay [9], in assay [10], in [11], in assay [12] and in assay [13] was “inactive” each time. Further, the Potency result in assay [14] and in assay [20] was “inactive” in each case. In [2], the molecule was classed as inactive.
Take `CC(=O)Oc1ccc2c3c1O[C@H]1[C@@H](OC(C)=O)C=C[C@H]4[C@@H](C2)N(C)CC[C@@]341`: the Potency result in assay [16], in assay [1], in assay [3], in assay [4], in assay [6] and in [8] was “inactive” each time. Besides, the Potency entry in assay [10], in assay [11], in assay [12], in assay [17], in assay [18] and in assay [19] was “inactive” each time. In addition, the Potency result in assay [13], in assay [15] and in [20] was “inactive” each time. In addition, the call in assay [2] was inactive. Besides, in assay [5], the Potency result was “inactive and 68.3 µM (active)”.
`CC(C)C[C@H]1C(=O)N2CCC[C@H]2[C@]2(O)O[C@](NC(=O)[C@@H]3C[C@@H]4c5cccc6[nH]cc(c56)C[C@H]4N(C)C3)(C(C)C)C(=O)N12`: in assay [2], the molecule was called inactive. For the same molecule, the Potency result in assay [3], in assay [8], in assay [9], in assay [11], in assay [12] and in assay [17] was “inactive” each time. Besides, the Potency result in assay [18] and in assay [19] was “inactive” in each case. The Potency in assay [5] is 29.8 µM (active); in assay [6], 23.7 µM (active); in assay [10], 29.8 µM (active).
As to `CC(=O)OCC(=O)[C@H]1CC[C@H]2[C@@H]3CC[C@H]4C[C@H](O)CC[C@]4(C)[C@H]3C(=O)C[C@]12C`, the Potency entry in assay [16], in assay [1], in assay [3], in assay [4], in assay [5] and in assay [6] was “inactive” throughout. Besides, the Potency entry in [7], in [9], in assay [10], in assay [11], in assay [12] and in assay [17] was “inactive” in each case. The Potency result in assay [18], in [19], in assay [13], in assay [14] and in assay [20] was “inactive” each time. Moreover, the result in assay [2] was inactive.
For the molecule `O=c1c2ccccc2[se]n1-c1ccccc1`, the Potency result in [3], in [4], in assay [17] and in assay [13] was “inactive” each time. The Potency in [5] is 5.31 µM (active); in assay [6] it was 8.41 µM (active); in [7], 6.68 µM (active); in assay [10], 23.7 µM (active).
